Where a name gives a salt, the structure may show the parent alone.
tested on: Danio rerio Tg(wt1b:EGFP) embryo, pronephros; experiment: fraction of imaged embryos annotated as normal kidney; higher = less nephrotoxic; extreme values may be limits of the assay; conditions: 25 µM; exposure: 24-48 hpf
Method in brief: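 Dechorionated Tg(wt1b:EGFP) zebrafish embryos were exposed in 12-well plates to 25 μM compound in 0.5% DMSO, 5 mM HEPES-buffered E3 with 0.003% PTU, from 24 to 48 hpf at 28.5°C. Tricaine-anaesthetised larvae were oriented dorsally in agarose-filled 96-well plates, and pronephroi were imaged by widefield fluorescence (470 nm, 10 z-slices). Each embryo was manually annotated from maximum projections. The read-out is the fraction of embryos per treatment assigned to the normal-kidney category.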

Row | Structure (SMILES) | fraction of imaged embryos annotated as normal kidney
1 | CCN(CC)C(C)C(=O)c1ccccc1 (stereo not given) [Amfepramone hydrochloride] | 0.917
2 | Fc1ccc(C(OCCN2CCN(CCCc3ccccc3)CC2)c2ccc(F)cc2)cc1 | 0
3 | CC(=O)OCC(=O)[C@H]1CC[C@H]2[C@@H]3CC[C@H]4C[C@H](O)CC[C@]4(C)[C@H]3C(=O)C[C@]12C [Alfadolone acetate] | 0.75
4 | NC(=O)C[S+]([O-])C(c1ccccc1)c1ccccc1 (stereo not given) [Modafinil] | 0.5
5 | NC(=O)OCCCc1ccccc1 [Phenprobamate] | 0.75
6 | CC(Cc1ccccc1)NCCC(c1ccccc1)c1ccccc1 (stereo not given) [Prenylamine lactate] | 0.727
7 | CNC(C)(C)Cc1ccccc1 [Mephentermine hemisulfate] | 1
8 | CC(=O)[C@H]1CC[C@H]2[C@@H]3CC[C@H]4C[C@H](O)CC[C@]4(C)[C@H]3C(=O)C[C@]12C [Alfaxalone] | 0.583
9 | CN1[C@@H]2CC[C@H]1C[C@@H](OC(=O)[C@H](CO)c1ccccc1)C2 [Hyoscyamine (L)] | 0.75
10 | C[C@]12CC[C@@H](O)C[C@@H]1CC[C@@H]1[C@@H]2CC[C@]2(C)C(=O)CC[C@@H]12 [Androsterone] | 0.75
11 | OC(c1ccccc1)(c1ccccc1)C1CCNCC1 [Azacyclonol] | 0.833
12 | O=C(CCCN1CCC(n2c(=O)[nH]c3ccccc32)CC1)c1ccc(F)cc1 [Benperidol] | 0.917
13 | O=[N+]([O-])O[C@@H]1CO[C@H]2[C@@H]1OC[C@@H]2O [Isosorbide mononitrate] | 0.833
14 | CCCC(C)C1(CC)C(=O)NC(=O)NC1=O (stereo not given) [Pentobarbital] | 0.667
15 | CCN[C@@H](C)Cc1cccc(C(F)(F)F)c1 [Dexfenfluramine hydrochloride] | 0.917
16 | C[N+]1(C)CCCC(OC(=O)C(O)(c2ccccc2)c2ccccc2)C1 (stereo not given) [Mepenzolate bromide] | 0.727
17 | CC[C@@H](CO)NC(=O)[C@@H]1C=C2c3cccc4[nH]cc(c34)C[C@H]2N(C)C1 [Methylergometrine maleate] | 0.909
18 | N[C@@H]1C[C@H]1c1ccccc1 [Tranylcypromine hydrochloride] | 0.727

Row | Structure (SMILES) | fraction of imaged embryos annotated as normal kidney
19 | CCC(=O)O[C@H]1CC[C@H]2[C@@H]3CCC4=CC(=O)CC[C@]4(C)[C@H]3CC[C@]12C [Testosterone propionate] | 0.75
20 | CC(=O)O[C@H]1C[C@H](O[C@H]2[C@@H](O)C[C@H](O[C@H]3[C@@H](O)C[C@H](O[C@H]4CC[C@@]5(C)[C@H](CC[C@@H]6[C@@H]5C[C@@H](O)[C@]5(C)[C@@H](C7=CC(=O)OC7)CC[C@]65O)C4)O[C@@H]3C)O[C@@H]2C)O[C@H](C)[C@H]1O[C@@H]1O[C@H](CO)[C@@H](O)[C@H](O)[C@H]1O [Lanatoside C] | 0.917
21 | CCCN1C[C@H](CSC)C[C@@H]2c3cccc4[nH]cc(c34)C[C@H]21 [Pergolide mesylate] | 1
22 | c1ccc2nc(N3CCNCC3)ccc2c1 [Quipazine dimaleate salt] | 0.75
23 | C[C@]12CC[C@@H](O)C[C@H]1CC[C@@H]1[C@@H]2CC[C@]2(C)C(=O)CC[C@@H]12 [3-alpha-Hydroxy-5-beta-androstan-17-one] | 0.75
24 | CN1C[C@H](CNC(=O)OCc2ccccc2)C[C@@H]2c3cccc4c3c(cn4C)C[C@H]21 [Metergoline] | 1
25 | Oc1ccc2c3c1O[C@H]1[C@@H](O)CC[C@@]4(O)[C@@H](C2)N(CC2CCC2)CC[C@]314 [Nalbuphine hydrochloride] | 0.75
26 | C[C@]12CC[C@H]3[C@@H](CCC4=CC(=O)CC[C@@H]43)[C@@H]1CC[C@@H]2O [Nandrolone] | 0.833
27 | CNCC(O)c1ccc(O)cc1 (racemic) [(+,-)-Synephrine] | 0.833
28 | C[C@H](N)[C@H](O)c1ccc(O)c(O)c1 [Levonordefrin] | 0.667
29 | CCC1(CC)C(=O)C=CNC1=O [Pyrithyldione] | 0.727
30 | NCCCNCCSP(=O)(O)O [Amifostine] | 0.833
31 | NCCc1c[nH]c2ccc(O)cc12 [Serotonin hydrochloride] | 0.667
32 | COc1cccc(C2(O)CCCCC2CN(C)C)c1 (stereo not given) [Tramadol hydrochloride] | 0.833
33 | C[C@@]12N[C@@H](Cc3ccccc31)c1ccccc12 [(-)-MK 801 hydrogen maleate] | 1
34 | CCC(C)C1O[C@]2(C=C[C@@H]1C)C[C@@H]1CC(C/C=C(\C)[C@@H](OC3C[C@H](OC)[C@@H](OC4C[C@H](OC)[C@@H](O)[C@H](C)O4)[C@H](C)O3)[C@@H](C)/C=C/C=C3\COC4[C@H](O)C(C)=CC(C(=O)O1)[C@]34O)O2 (stereo not given in full) [Avermectin B1a] | 0.583
35 | C#C[C@]1(O)CC[C@H]2[C@@H]3CCC4=CC(=O)CCC4=C3C=C[C@@]21CC [Gestrinone] | 0.417
